Measured values published in PubChem BioAssay (NCATS).
Results filed as inconclusive are left out. Entries that show only a call come without a potency. Calls of active or inactive are those of the source. Calls follow the shape of the dose curve; as a rule, active = well fitted inhibition curve with a large enough effect; inconclusive = small, poorly fitted or top-dose-only effect; inactive = flat fitted curve, though single readings scatter.

How the values were obtained:
[1] = molecular target: Glutathione peroxidase 1 (Homo sapiens) (UniProt P07203); assay: Primary qHTS Assay for Inhibitors of Recombinant Selenoprotein Glutathione Peroxidase 1 (GPX1) (AID 1845191)
Sequence of Glutathione peroxidase 1 (Homo sapiens) (P07203 whole entry, looked up): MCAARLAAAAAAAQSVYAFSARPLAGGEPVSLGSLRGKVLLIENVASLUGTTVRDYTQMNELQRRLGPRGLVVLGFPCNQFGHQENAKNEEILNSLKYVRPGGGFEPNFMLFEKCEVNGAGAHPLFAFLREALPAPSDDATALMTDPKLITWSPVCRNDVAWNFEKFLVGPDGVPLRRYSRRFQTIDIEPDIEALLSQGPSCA
Procedure, shortened: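 GPX1 10 nM, GR 100 nM, GSH 1 mM, NADPH 0.5 mM, CHP 0.5 mM (final). 30-min cpd preincubation, RT. Ex340/Em450 read t=0, t=15 min.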

[2] = molecular target: Phospholipid hydroperoxide glutathione peroxidase GPX4 (Homo sapiens) (UniProt P36969); assay: Primary qHTS Assay for Inhibitors of Recombinant Selenoprotein Glutathione Peroxidase 4 (GPX4) (AID 1845192)
Sequence of Phospholipid hydroperoxide glutathione peroxidase GPX4 (Homo sapiens) (P36969 whole entry, looked up): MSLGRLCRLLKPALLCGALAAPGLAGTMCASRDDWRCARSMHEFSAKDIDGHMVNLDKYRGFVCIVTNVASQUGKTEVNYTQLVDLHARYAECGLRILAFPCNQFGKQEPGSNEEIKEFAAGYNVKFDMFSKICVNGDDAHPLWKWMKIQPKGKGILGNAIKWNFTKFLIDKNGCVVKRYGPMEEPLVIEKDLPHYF
Procedure, shortened: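 qHTS, GR-coupled: GPX4 200 nM + cpd 30 min RT → GSH 1 mM, NADPH 0.5 mM, GR 100 nM → CHP 0.5 mM start; fluor 340/450 at t0 and t15 min; no-enzyme wells as control.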
Also: nearly all actives have a fitted effect of over 65% in size.

| Compound | Potency [1] | Potency [2] |
| --- | --- | --- |
| CN(C)c1nc2c(Br)c(Br)c(Br)c(Br)c2[nH]1 | inactive |  |
| COc1ccc(C(=O)/C(Cc2cc(OC)c(OC)c(OC)c2)=C(\C(=O)O)c2ccc3c(c2)OCO3)cc1 | inactive | inactive |
| CCNC(=O)[C@H]1O[C@@H](n2cnc3c(N)nc(NCCc4ccc(CCC(=O)O)cc4)nc32)[C@H](O)C1O (stereo partly specified) | inactive | inactive |
| CNC(=O)c1c(I)c(NC(=O)CCCCC(=O)Nc2c(I)c(C(=O)O)c(I)c(C(=O)NC)c2I)c(I)c(C(=O)O)c1I | inactive | inactive |
| O=C(O)CNC(=O)C(CS)Cc1ccccc1 (stereo unspecified) | inactive | inactive |
| CN1C2CCC1CC(OC(=O)C(O)c1ccccc1)C2 (stereo unspecified) | inactive | inactive |
| CCCCCCCCCCCCCCCCCCN(CCCCCCCCCCCCCCCCCC)CCCN(CCO)CCO | inactive | inactive |
| CN(C)c1ccc(/C=C2\C(=O)Nc3ccccc32)cc1 | inactive | inactive |
| C=C[C@H]1CN2CC[C@@H]1C[C@@H]2[C@@H](O)c1ccnc2ccc(OC)cc12 | inactive | inactive |
| O=C1NCc2c1c1c3ccccc3[nH]c1c1[nH]c3ccccc3c21 | inactive | inactive |
| O=C(Nc1cccc(C(=O)Nc2ccc(S(=O)(=O)O)c3cc(S(=O)(=O)O)cc(S(=O)(=O)O)c23)c1)Nc1cccc(C(=O)Nc2ccc(S(=O)(=O)O)c3cc(S(=O)(=O)O)cc(S(=O)(=O)O)c23)c1 | inactive | inactive |
| O=[N+]([O-])c1ccc2c(c1)S(=O)(=O)C=C2 | inactive | inactive |
| CSc1nc(N)c2ncn([C@@H]3O[C@H](COP(=O)(O)OP(=O)(O)OP(=O)(O)O)[C@@H](O)[C@H]3O)c2n1 | inactive | inactive |
| COCCOc1cc2ncnc(Cl)c2cc1OCCOC | inactive | inactive |
| O=C(NOCC1CC1)c1cc(Br)c(F)c(F)c1Nc1ccc(I)cc1Cl | inactive | inactive |
| Fc1ccc(C(OCCCc2cnc[nH]2)c2ccc(F)cc2)cc1 | inactive | inactive |
| O=C(O)CC1CCCc2ccccc2C1O (stereo unspecified) | inactive | inactive |
| Nc1ccn([C@@H]2O[C@H](CO)[C@@H](O)[C@@H]2O)c(=O)n1 | inactive | inactive |
| O=C(O)c1cc([N+](=O)[O-])ccc1NCCCc1ccccc1 | inactive | inactive |
| C[N+](C)(C)CCOP(=O)(O)OP(=O)([O-])OC[C@H]1O[C@@H](n2ccc(N)nc2=O)[C@H](O)[C@@H]1O | inactive | inactive |
| O=c1cc(-c2ccccc2)oc2c(O)c(O)ccc12 | inactive | inactive |
| N[C@H](CCCP(=O)(O)O)C(=O)O | inactive | inactive |

| Compound | Potency [1] | Potency [2] |
| --- | --- | --- |
| CC1(C)CCC=[N+]1[O-] | inactive | inactive |
| CC(C)NC[C@H](O)COc1cccc2[nH]ccc12 | inactive | inactive |
| S=c1[nH]c(-c2ccccc2)cn1-c1ccccc1 | inactive | inactive |
| NC(=O)C1=CN(C2OC(COP(=O)(O)OP(=O)(O)OC[C@H]3O[C@@H](n4cnc5c(N)ncnc54)[C@H](OP(=O)(O)O)[C@@H]3O)C(O)C2O)C=CC1 (stereo partly specified) | inactive | inactive |
| c1ccc(-c2ccccn2)nc1 | inactive | inactive |
| N.N.N.N.N.N.N.N.N.N.N.N.N.N.O.O.[Ru+4].[Ru+5].[Ru+5] | inactive | inactive |
| CC(C)(C=O)Cc1cc(C(C)(C)C)c(O)c(C(C)(C)C)c1 | inactive | inactive |
| CSc1ccccc1N1CCN(CCCCCC(=O)NC2CCCc3ccccc32)CC1 (stereo unspecified) | inactive | inactive |
| CC1(C)S[C@@H]2[C@H](NC(=O)[C@H](N)c3ccccc3)C(=O)N2[C@H]1C(=O)O | inactive |  |
| CC(C)CC(NP(=O)(O)O[C@@H]1O[C@@H](C)[C@H](O)[C@@H](O)[C@H]1O)C(=O)NC(Cc1c[nH]c2ccccc12)C(=O)O (stereo partly specified) | inactive | inactive |
| O=C(c1cc(O)c(O)c([N+](=O)[O-])c1)c1ccccc1F | inactive | inactive |
| O=C1/C(=C/c2ccsc2)CC/C1=C\c1cccs1 | inactive | inactive |
| O=C(CCc1ccncc1)NNC(=O)N1Cc2ccccc2Oc2ccc(Cl)cc21 | inactive | inactive |
| C#C[C@]1(O)CC[C@H]2[C@@H]3CCC4=Cc5oncc5CC4(C)[C@H]3CCC21C (stereo partly specified) | inactive | inactive |
| O=C(O)/C=C\C(=O)O | inactive | inactive |
| CC(C)Cc1ccc([C@H](C)C(=O)O)cc1 | inactive | inactive |
| O=C(c1ccc(OCCCc2cnc[nH]2)cc1)C1CC1 | inactive | inactive |
| Cn1cc(C2=C(c3ccc(Cl)cc3Cl)C(=O)NC2=O)c2ccccc21 | inactive | inactive |
| COc1cc(OC)c(/C=C2/C(=O)Nc3ccccc32)c(OC)c1 | inactive | inactive |
| CO[C@H]1O[C@@H]2O[C@]3(C)CC[C@@H]4[C@@H](C)CC[C@H]([C@H]1C)[C@]24OO3 | inactive | inactive |
| Nc1nc(OCC2CCCCC2)c2[nH]cnc2n1 | inactive | inactive |
| COc1ccc2c(c1)CCC1C2CC[C@@]2(C)C1CC[C@@H]2NCCCCCCN1C(=O)CCC1=O (stereo partly specified) | inactive | inactive |
